Structures are written as SMILES. In all, about 1,100 compounds went through this assay and about 860 (78%) were called active. About 19% were inconclusive and are not listed. Calls come from the whole dose curve; as a rule, active = well fitted activation curve with a large enough effect; inconclusive = small, poorly fitted or top-dose-only effect; inactive = flat fitted curve, though single readings scatter. The set was probably picked from earlier hits. Some of the results follow.
Potency is the fitted concentration of half-maximal effect.

A short description of this test: qHTS of Nrf2 Activators: Hit Validation in Primary Assay. Note: nearly all actives have a fitted effect of over 70% in size. To be noted: Nrf2/ARE reporter cell assay; Potency: activation; series mostly up to 46.1 µM. The essentials:
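Luminescence from Steady-Glo lysis reagent, read after 30 min, reported ARE-luciferase activity in AREc32_fluc stable cells. Compounds were tested at several concentrations, incubated 24 h at 37 °C with 5% CO2 following overnight seeding.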
For orientation: Quantitative high-throughput screening tests each substance at several concentrations.
As for `COc1cc(OC)c(OC)cc1/C=C1/Cc2ccccc2C1=O`, the Potency was 8.2 µM (active).
As for `CN(C)CCN(C(=O)/C=C/c1cccs1)c1nc2c(F)cc(F)cc2s1`, the figure is 2.91 µM (active).
As to `Cc1cc(C)n(S(=O)(=O)/C=C/c2ccccc2)n1`, the Potency is 4.61 µM (active).
As for `CCc1cc2c(NCc3ccco3)ncnc2s1`, the figure is 3.66 µM (active); as for `Cc1cc(C)c(C#N)c(SCC(=O)c2cccs2)n1`, 5.17 µM (active); as for `Cc1ccc(S(=O)(=O)c2nc(S(C)(=O)=O)sc2N2CCOCC2)cc1`, 8.2 µM (active).
As for `CC(=O)c1cc2c(cc1NC(=O)c1ccco1)OCCO2`, the figure is 3.66 µM (active); as for `COc1ccccc1NC(=O)/C(C#N)=C/c1cccn1C`, 20.6 µM (active).
Under `COC(=O)c1c(NC(=O)/C=C/c2ccco2)sc2c1CCC2` stands 0.461 µM (active).
Consider `O=C(Nc1ccccc1F)c1ccc(-c2cccc([N+](=O)[O-])c2)o1`, for which the Potency was 2.31 µM (active).
As for `O=c1c2ccccc2oc2ccc(-c3ccc4cc[nH]c4c3)cc12`, the figure is 3.66 µM (active); as for `Cc1ccnc(SCC(=O)c2ccc(Br)cc2)c1C#N`, 2.31 µM (active).
With `Clc1ccc(/C=N/Nc2nnc(Cl)c3ccccc23)cc1`, the Potency was 2.31 µM (active).
Under `CN1CCCC1CCNc1ccc2c(=O)c3ccccc3oc2c1` (configuration not stated) stands 2.06 µM (active); under `C/C(=N\NC(=O)CSc1nc2ccccc2s1)c1ccco1`, 5.17 µM (active).
Under `O=C(Nc1ccc2ccccc2c1)c1ccc(Br)o1` stands 2.91 µM (active); under `O=C(Nc1ccccc1C(=O)NCCc1ccccc1)c1ccco1`, 2.06 µM (active); under `Cc1ccc(-c2nc(NCc3ccco3)c3ccccc3n2)cc1`, 6.51 µM (active).
Turning to `COC(=O)c1ccc2nc(-c3ccco3)c(Cc3cccc(Cl)c3)n2c1`, the Potency was 23.1 µM (active).
As for `Cc1ccc(Sc2cnn(-c3ccccc3)c(=O)c2Cl)cc1`, the entry is “inactive”; as for `COc1cc(C=C(c2nc3ccccc3s2)c2nc3ccccc3s2)ccc1O`, 7.31 µM (active).
Under `Cc1ncc(N=Nc2ccccc2)c(-c2ccccc2)n1` stands 3.66 µM (active); under `C=CCc1cccc(C=Nc2cc(Br)ccc2O)c1O`, 3.26 µM (active).
On to `O=[N+]([O-])c1ccccc1/C=C/C=N/n1c(-c2ccco2)n[nH]c1=S`, for which the Potency was 11.6 µM (active).
For the molecule `CS(=O)(=O)Nc1ccc(C(=O)Nc2cccc([N+](=O)[O-])c2)cc1`, the Potency is 7.31 µM (active).
As for `S=c1[nH]nc(-c2ccncc2)n1/N=C/C=C/c1ccco1`, the figure is 8.2 µM (active); as for `Cc1ccc2ccc(C3C(=O)c4ccccc4C3=O)nc2c1`, 1.64 µM (active); as for `CC(=O)c1ccccc1NC(=O)COC(=O)/C=C/c1ccc(C)o1`, 3.66 µM (active).
On to `COc1cc(C=C2Cc3ccccc3C2=O)cc(OC)c1OC`, for which the Potency was 9.2 µM (active).
As for `c1ccc(-c2cc3c(-n4cccc4)ncnc3o2)cc1`, the figure is 2.06 µM (active); as for `O=C(CSc1nc2cc(Cl)ccc2s1)c1ccco1`, 1.84 µM (active).
Under `CN(C)CCN(C(=O)/C=C/c1cccs1)c1nc2ccc(F)cc2s1` stands 2.06 µM (active).
For the molecule `O=c1[nH]c(/C=C/c2ccccc2[N+](=O)[O-])nc2ccccc12`, the Potency was 0.411 µM (active).
Under `Nc1ccc(S(=O)(=O)Nc2nccc(/C=C/c3cccc(Br)c3)n2)cc1` stands 3.26 µM (active).
With `Fc1cccc(Cl)c1/C=N/Nc1ccccn1`, the Potency is 4.11 µM (active).
`CSc1nsc(SC)c1NC(=O)Nc1ccccn1`: the Potency was 5.17 µM (active).
As for `O=C1C2C3C=CC(C4CC34)C2C(=O)N1/N=C/c1ccc([N+](=O)[O-])o1` (configuration not stated), the figure is 3.66 µM (active); as for `O=C(NNC(=O)c1nc(Cl)ccc1Cl)c1ccc(F)cc1`, 11.6 µM (active).
As for `Cn1c(SCC(=O)N/N=C/C=C\c2ccccc2[N+](=O)[O-])nc2ccccc21`, the figure is 0.366 µM (active); as for `CC(C)Oc1ccccc1/C=N/Nc1ccccc1[N+](=O)[O-]`, 3.26 µM (active).
As for `Cc1csc(NC(=S)NC(=O)c2ccccc2)n1`, the figure is 11.6 µM (active); as for `Cc1cc(NC(=O)c2ccccc2F)nc2c1c(=O)oc1ccccc12`, 0.58 µM (active).
As to `Cc1cccc(NC(=O)Nc2ccc(Br)cc2)n1`, the Potency is 8.2 µM (active).
As for `O=C(Nc1ccc(F)cc1)c1cc2ccccc2o1`, the figure is 3.66 µM (active); as for `COc1cc(-c2noc(-c3cccs3)n2)cc(OC)c1OC`, 13 µM (active).
As for `O=C(O)c1ccc(-n2ncc(Cl)c(Cl)c2=O)cc1`, the figure is 2.91 µM (active); as for `COc1cccc(NC(=O)c2nn(C)cc2Br)c1`, 16.4 µM (active); as for `CCC/C(=N\NC(=O)c1ccco1)c1ccc(Cl)s1`, 5.17 µM (active).
With `COn1c(=O)c(-c2cccc(Br)c2)[n+]([O-])c2ccccc21`, the Potency was 14.6 µM (active).
As for `CC1(C)C2C/C(=N\O)C(C)(/[N+]([O-])=C/c3cccc([N+](=O)[O-])c3)CC21` (configuration not stated), the figure is 20.6 µM (active); as for `N/C(=N\OC(=O)c1cc(Cl)ccc1Cl)c1ccncc1`, 5.17 µM (active).
Under `Cc1cc(NC(=S)NC(=O)c2ccco2)c2ccccc2n1` stands 2.59 µM (active); under `c1coc(CSc2ncnc3c2oc2ccccc23)c1`, 2.91 µM (active); under `Clc1cccc(Cc2c(-c3ccccc3)nc3c4ccccc4ccn23)c1`, 11.6 µM (active).
Under `CN(N=Cc1ccccc1O)c1ccc2ccccc2n1` stands 2.91 µM (active).
Take `O=C1Nc2ccccc2/C1=C/c1ccccc1Cl`: the Potency is 2.31 µM (active).
Under `O=C(/C=C/c1cccc([N+](=O)[O-])c1)n1cnc2ccccc21` stands 4.61 µM (active).
Under `Cc1cccc(C)c1OCC(=O)N/N=C/C=C/c1ccco1` stands 0.517 µM (active); under `O=C(CSc1nnc(-c2cccnc2)o1)c1cc2ccccc2oc1=O`, 18.4 µM (active).
Under `Clc1ccc(C=Cc2ccccn2)c(Cl)c1` stands 3.66 µM (active).
Turning to `O=C1C(=Cc2cccc(F)c2)Cc2ccccc21`, the Potency is 13 µM (active).
As to `Nc1nc(/C=C/c2ccc(F)cc2)nc(-c2ccccc2O)n1`, the Potency was 2.59 µM (active).
As for `O=[N+]([O-])c1cccc2ccc(/C=C/c3ccc(Cl)cc3)nc12`, the figure is 1.16 µM (active); as for `COc1ccccc1NC(=O)c1cc(Cl)nc2ccccc12`, 5.17 µM (active).
Under `COC(=O)c1cc2nc(-c3ccccc3)cc(C(F)(F)F)n2n1` stands 6.51 µM (active); under `COc1ccc(Cl)cc1NC(=O)C1COc2ccccc2O1` (configuration not stated), 2.91 µM (active); under `CCCCC1C(=O)N(c2ccccc2)N(c2ccc(O)cc2)C1=O` (configuration not stated), “inactive”.
Take `C/C(=N\NC(=O)c1cccc(Br)c1)c1ccccn1`: the Potency was 4.61 µM (active).
For the molecule `O=C(CCS(=O)(=O)c1ccccc1)Nc1nc2c(s1)COc1ccccc1-2`, the Potency was 6.51 µM (active).
Under `O=[N+]([O-])c1ccccc1C=NNc1ccccc1` stands 5.17 µM (active); under `CCN1CCN(c2sc(S(C)(=O)=O)nc2S(=O)(=O)c2ccc(Cl)cc2)CC1`, 14.6 µM (active).
Under `CSc1ccccc1NC(=O)c1cc(-c2cccs2)on1` stands 2.91 µM (active); under `c1ccc(N=NC2=NN(c3ccccc3)CS2)cc1`, 5.8 µM (active).
Under `O=C1C=C(C#Cc2ccccc2)C[C@@H](c2ccc(F)cc2)C1` stands 11.6 µM (active).
Take `O=C(NCC1CCCO1)c1ccc([N+](=O)[O-])o1` (configuration not stated): the Potency is 23.1 µM (active).
As for `COc1ccccc1C=Cc1ccnc2ccccc12`, the figure is 2.06 µM (active); as for `O=C(Nc1ccc(Br)c(Cl)c1)c1ccco1`, 2.06 µM (active); as for `COc1ccc2c(c1)C1=NN(/C(C)=C/C(C)=O)C(c3cccc(F)c3)C1CC2` (configuration not stated), 5.8 µM (active).
As for `Cc1cccc(CC2S/C(=N/N=C/c3ccco3)NC2=O)c1` (configuration not stated), the figure is 0.206 µM (active); as for `S=c1[nH]nc(-c2ccccc2)n1/N=C/C=C/c1ccco1`, “inactive”.
As for `O=C(/C=C/c1ccco1)Nc1ccc2nn(-c3ccccc3)nc2c1`, the figure is 7.31 µM (active); as for `O=C(N/N=C\C=C\c1ccco1)c1cc(-c2ccc3ccccc3c2)n[nH]1`, 8.2 µM (active).
Turning to `CC(=O)Nc1cc(-c2ccsc2)cn2c(-c3ccc(F)cc3)cnc12`, the Potency is 5.17 µM (active).
Under `Cc1cc(=O)oc2c(C(=O)/C=C\c3cccs3)c(O)ccc12` stands 9.2 µM (active); under `O=C(Nc1c(O)c2ccccc2[nH]c1=O)c1ccco1`, 7.31 µM (active).
Regarding `Cn1c(=O)n(C)c2cc(NC(=O)c3cccc([N+](=O)[O-])c3)c(Br)cc21`, the Potency was 13 µM (active).
As for `O=C(NC(=S)Nc1cc([N+](=O)[O-])ccc1Cl)c1ccccc1`, the figure is 2.31 µM (active); as for `Nc1ccc2c(c1)Cc1c(F)cccc1-2`, 18.4 µM (active); as for `COc1ccc(-c2cc3ccccc3oc2=O)cc1NC(=O)c1ccc([N+](=O)[O-])o1`, 3.26 µM (active).
Under `Cc1nc(NCc2ccco2)nc2c1C(=O)CC(C)C2` (configuration not stated) stands 1.84 µM (active); under `O=C(NCc1ccccc1)c1c(Cl)nc(Cl)c(Cl)c1Cl`, 2.91 µM (active).
Under `Cc1ccc(S(=O)(=O)c2nc(S(C)(=O)=O)sc2N2CCC3(CC2)OCCO3)cc1` stands 10.3 µM (active); under `Cn1c(CC2C(=O)Nc3ccc(Br)cc32)nc2ccccc2c1=O` (configuration not stated), “inactive”; under `Cc1ccc(O)c(NC(=O)c2cccc(NC(=O)c3ccco3)c2)c1`, 2.59 µM (active).
`Cc1noc(C)c1COc1ccccc1C(=O)NNC(=O)c1ccccc1F`: the Potency was 3.66 µM (active).
Under `O=C(C=Cc1ccccc1Cl)c1ccccc1` stands 18.4 µM (active); under `CCCNc1ccc(-c2nc(-c3ccco3)no2)cc1[N+](=O)[O-]`, 2.31 µM (active); under `COc1cc(/C=N/Nc2ccccn2)cc(OC)c1O`, 5.8 µM (active).
Under `c1ccc(N/N=C2\CCCc3ccccc32)nc1` stands 14.6 µM (active).
Under `O=C(NNC(=O)c1sccc1-n1cccc1)c1cccc(Cl)c1` stands 2.59 µM (active); under `Fc1cccc2sc(Nc3nc4ccccc4s3)nc12`, 2.31 µM (active); under `COc1ccccc1Cc1c(-c2ccco2)nc2ccc(Cl)cn12`, 16.4 µM (active).
`CCSc1ncc(Cl)c(C(=O)Nc2ccccc2)n1`: the Potency is 4.61 µM (active).
As for `COc1ccc(NC(=O)CSc2ccc(-c3ccco3)nn2)cc1OC`, the figure is 5.17 µM (active).
Consider `CCOC(=O)COn1c(=O)c(-c2ccco2)[n+]([O-])c2ccccc21`, for which the Potency was 9.2 µM (active).
As for `O=C(CC(=O)c1ccccc1O)c1cccc(F)c1`, the figure is 4.61 µM (active).
As for `O=C(N/N=C\c1ccco1)Nc1cccc(Cl)c1`, the figure is 2.31 µM (active).

The record behind these values is PubChem BioAssay AID651593 (National Center for Advancing Translational Sciences (NCATS), 2012).
